Records with an inconclusive call do not appear. A call without a number means that no potency is given here. The source made the active and inactive calls. Calls follow the shape of the dose curve; as a rule, active = well fitted curve in the direction sought with a large enough effect; inconclusive = small, poorly fitted or top-dose-only effect, or another doubt; inactive = no such curve, though single readings can be large; an effect the other way counts as inactive or inconclusive. Where a SMILES comes first, the peptide text is derived from it. The star is where a group is joined. PhAc = O=C(Cc1ccccc1)*
What was measured:
[1] = target: Cytochrome P450 3A7 (Homo sapiens) (UniProt P24462); assay: Cytochrome P450 family 3 subfamily A member 7 (CYP3A7) small molecule antagonists: luciferase biochemical qHTS assay (AID 1963596)
Cytochrome P450 3A7 (Homo sapiens), sequence (P24462 whole entry, looked up): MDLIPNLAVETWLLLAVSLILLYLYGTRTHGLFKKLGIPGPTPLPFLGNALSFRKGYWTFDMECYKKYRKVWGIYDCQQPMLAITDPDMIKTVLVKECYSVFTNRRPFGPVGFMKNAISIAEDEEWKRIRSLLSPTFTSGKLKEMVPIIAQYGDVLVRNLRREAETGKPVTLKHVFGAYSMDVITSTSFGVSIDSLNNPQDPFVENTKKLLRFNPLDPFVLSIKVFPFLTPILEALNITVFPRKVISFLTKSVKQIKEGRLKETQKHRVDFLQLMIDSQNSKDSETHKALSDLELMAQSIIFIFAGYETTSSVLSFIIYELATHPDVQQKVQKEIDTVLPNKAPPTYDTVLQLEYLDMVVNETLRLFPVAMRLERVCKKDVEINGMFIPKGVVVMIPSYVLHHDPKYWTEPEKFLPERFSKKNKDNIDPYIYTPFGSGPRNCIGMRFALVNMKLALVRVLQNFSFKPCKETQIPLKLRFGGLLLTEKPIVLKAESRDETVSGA
Outline: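 Luminescence read-out (relative luminescence units) after 20 min with detection reagent, which stops the reaction. Enzyme, proluciferin substrate and compound preincubated 10 min, RT; NADPH regeneration system then started 1 h reaction. Ketoconazole as positive control.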

[2] = Viability qHTS for spleen associated tyrosine kinase inhibitor (SYKi) naive MV4-11 cells (AID 1963823)
Outline: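 qHTS, SYK inhibitor-naive MV4-11; 500 cells/well; 72 hr compound exposure, 37 C; CellTiter-Glo added, 10 min RT; luminescence read.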
Also: nearly all actives have a fitted effect of over 40% in size.
Potency is read from the fitted curve at half-maximal effect.

O=C(OC(C(F)(F)F)C(F)(F)F)N1CCN(Cc2cccc(Oc3ccccc3)c2)CC1
Potency [1]: inactive

NC(Cc1ccc(O)c(O)c1)C(=O)O (stereo not drawn)
Potency [1]: inactive

C/C=C/C=C/C(=O)O
Potency [1]: inactive

Fc1ccc(-c2c3cccc(C(F)(F)F)c3nn2Cc2ccc(F)cc2Cl)cc1
Potency [1]: inactive

C[C@H](O)CN(C)C
Potency [1]: inactive

CCCCCCCCNC(C)C(O)c1ccc(SC(C)C)cc1 (stereo not drawn)
Potency [1]: inactive

CCN(CC)C(=O)c1cccnc1
Potency [1]: inactive

COC(C)=O
Potency [1]: inactive

CC1(C)OC[C@H](NC(=O)Nc2ccc(Br)cc2Br)[C@H](c2ccccc2)O1
Potency [1]: inactive

COC(=O)c1ccccc1O
Potency [1]: inactive

CC1(C)[C@H]2C[C@H](C/C=C\CCCC(=O)O)[C@@H](NC(=O)c3csc4ccc(O)cc34)[C@@H]1C2
Potency [1]: inactive

Cc1cc(OCCCS(C)(=O)=O)cc(C)c1-c1cccc(COc2ccc3c(c2)OCC3CC(=O)O)c1 (stereo not drawn)
Potency [1]: inactive

COc1ccc([C@@H]2N[C@H](C(=O)O)Cc3c2[nH]c2ccccc32)cc1CN1CCN(c2ccccc2F)CC1
Potency [1]: inactive

C=CCNCCCCCC[N+](C)(C)C
Potency [1]: inactive

N=C(N)n1cccn1
Potency [1]: inactive

C[S+](=O)([O-])Nc1ccc(-c2ccc3nc(-c4cccc(OC(F)(F)F)c4)[nH]c3c2)cc1
Potency [1]: inactive

Cc1cc(N)c2cc(NC(=O)Nc3ccc4nc(C)cc(N)c4c3)ccc2n1
Potency [1]: inactive

CN(C)CCOC(c1ccc(Cl)cc1)c1ccccn1 (stereo not drawn)
Potency [1]: inactive

COc1ccc(NC(=O)c2ccc(-c3ccc(C(=N)N)cc3C)cc2)cc1N1CCN(C)CC1
Potency [1]: inactive

CC(C)OC(=O)N1CCC(Oc2ncnc3c2cnn3-c2ccc(S(C)(=O)=O)cc2F)CC1
Potency [1]: inactive

Fc1ccc(CN2CCC(Nc3ccc(C(F)(F)F)nn3)CC2)cc1F
Potency [1]: inactive

CCc1ccccc1OC[C@@H](O)CN[C@H]1CCCc2ccccc21
Potency [1]: inactive

CC(C)(F)C[C@@H](N[C@@H](c1ccc(-c2ccc(S(C)(=O)=O)cc2)cc1)C(F)(F)F)C(=O)NC1(C#N)CC1
Potency [1]: inactive

CCCCCCCC(=O)O
Potency [1]: inactive

COc1ccc(NC(=O)Cn2ccn(-c3ccc(C)c(C)c3)c(=O)c2=O)cc1Cl
Potency [1]: inactive

Cc1ccc(Cn2c(SCc3ccc(C(=O)N4CCCCCC4)cc3)nc3ccncc32)cc1
Potency [1]: inactive

N#Cc1cc(C2=Nc3ccc(Br)cc3NC(=O)C2)ccn1
Potency [1]: inactive

CNc1nc(C)nc(N[C@H]2CCC[C@@H](C(=O)NCc3ccc(C#N)cc3C(F)(F)F)C2)n1
Potency [1]: inactive

NCC1OC(OC2C(N)CC(N)C(OC3OC(CO)C(O)C(N)C3O)C2O)C(N)CC1O (stereo not drawn)
Potency [1]: inactive

Oc1c(I)cc(I)c2cccnc12
Potency [1]: inactive

CC1(C)Oc2ncnc(N)c2N=C1c1ccc(C23CCC(CC(=O)O)(CC2)CC3)cc1
Potency [1]: inactive

Cc1ccc(-c2nnc(Nc3ccc(Br)cc3)c3ccccc23)cc1S(=O)(=O)NCc1nc2ccccc2[nH]1
Potency [1]: inactive

CN1C(=O)OC(C)(C)C1=O
Potency [1]: inactive

O=C(O)c1cc(O)c2c(O)c3c(O[C@@H]4O[C@H](CO)[C@@H](O)[C@H](O)[C@H]4O)cccc3c(-c3c4cc(C(=O)O)cc(O)c4c(O)c4c(O[C@@H]5O[C@H](CO)[C@@H](O)[C@H](O)[C@H]5O)cccc34)c2c1
Potency [1]: inactive

CCCC(CCC)C(N)=O
Potency [1]: inactive

C=C(C)Cn1c(SCC(=O)c2cccs2)nc2sc3c(c2c1=O)CCCC3
Potency [1]: inactive

Cc1c(C)n(CCN(C)C)c2ccc(C(=O)OCCN(C)C)cc12
Potency [1]: inactive

Cn1c(=O)cc(N2CCCC(N)C2)n(Cc2cc(F)ccc2C#N)c1=O (stereo not drawn)
Potency [1]: inactive

CN[C@H](CC(C)C)C(=O)N[C@H]1C(=O)N[C@@H](CC(N)=O)C(=O)N[C@H]2C(=O)N[C@H]3C(=O)N[C@H](C(=O)N[C@H](C(=O)O)c4cc(O)cc(O)c4-c4cc3ccc4O)[C@H](O)c3ccc(c(Cl)c3)Oc3cc2cc(c3O[C@@H]2OC(CO)[C@@H](O)[C@H](O)[C@@H]2O[C@H]2C[C@](C)(N)[C@H](O)[C@H](C)O2)Oc2ccc(cc2Cl)[C@H]1O (stereo partly drawn)
Potency [1]: inactive

COc1cc(C(=O)NC(c2ccccc2Cl)c2cc(Cl)c3cccnc3c2O)cc(OC)c1OC (stereo not drawn)
Potency [1]: inactive

CCC[C@H](N[C@@H](C)C(=O)N1[C@H](C(=O)O)C[C@@H]2CCCC[C@@H]21)C(=O)O
Potency [1]: inactive

CCOC(=O)c1csc(-n2nc(-c3ccc(F)c(F)c3)c(Cc3ccc(S(N)(=O)=O)cc3)c2N)n1
Potency [1]: inactive

NC(=O)C(CCC(F)(F)F)N(Cc1ccc(-c2ncon2)cc1F)S(=O)(=O)c1ccc(Cl)cc1 (stereo not drawn)
Potency [1]: inactive

CCCCCCOC(=O)c1cccnc1
Potency [1]: inactive

COc1ccc(NC(=O)Cn2cc(C(=O)c3cccs3)c3ccccc32)cc1
Potency [1]: inactive

C=CC1=C(C(=O)O)N2C(=O)[C@@H](NC(=O)/C(=N\O)c3csc(N)n3)[C@H]2SC1 (stereo in doubt)
Potency [1]: inactive

COc1ccc(-n2[nH]c3c(cnc4ccccc43)c2=O)cc1
Potency [1]: inactive

C[N+]1(CCCCC[N+]2(C)CCCC2)CCCC1
Potency [1]: inactive

Cc1cc(NC(=O)Nc2ccc(F)c(F)c2)n(-c2ccccc2)n1
Potency [1]: inactive

CCCN(CCc1cccs1)[C@H]1CCc2c(O)cccc2C1
Potency [1]: inactive

CCC(Cc1c(I)cc(I)c(O)c1I)C(=O)O (stereo not drawn)
Potency [1]: 16.9 µM (active)

Cc1ccc(S(=O)(=O)N2CCc3cc(C(=O)Nc4ccc(C(F)(F)F)cc4)ccc32)cc1
Potency [1]: inactive

Cc1nc(NC(=O)N2CCCC2C(N)=O)sc1-c1csc(C(C)(C)C)n1 (stereo not drawn)
Potency [1]: inactive

NC[C@H]1CCC[C@@H](CNC(=O)[C@@H](Cc2c[nH]c3ccccc23)NC(=O)N2CCC3(C=Cc4ccccc43)CC2)C1
Potency [1]: inactive

CC(=O)NC[C@H]1CN(c2ccc(N3CCSCC3)c(F)c2)C(=O)O1
Potency [1]: inactive

O=C(O)C1CSC(C(=O)O)N1 (stereo not drawn)
Potency [1]: inactive

CC(=O)Nc1nc2c(Oc3cc(-c4ccc(C(F)(F)F)cc4)ncn3)cccc2s1
Potency [1]: 26.8 µM (active)

CC(CCC(=O)O)C1CC[C@H]2C3[C@H](O)C[C@@H]4C[C@H](O)CCC4(C)[C@H]3C[C@H](O)C12C (stereo partly drawn)
Potency [1]: inactive

Cc1ccc(-n2c(SCc3cccc(F)c3)nc3[nH]ncc3c2=O)cc1C
Potency [1]: inactive

OC[C@@H](O)C(O)[C@@H](O)CO (stereo partly drawn)
Potency [1]: inactive

COC(=O)[C@H](Cc1cccc(C(=N)N)c1)[C@@H](C)NC(=O)c1ccc(-c2cc[n+]([O-])cc2)cc1
Potency [1]: inactive

COc1ccc(CNC(=O)Nc2ccc3c(c2)N(C)C(=O)c2ccccc2S3)cc1OC
Potency [1]: inactive

CCOC(=O)C1=C(O)c2ccccc2S(=O)(=O)N1C
Potency [1]: inactive

CC(C)c1cccc(O)c(=O)c1
Potency [1]: inactive

CCC(CC)Nc1nc(C)c(-c2ccc(OC(F)(F)F)cc2OC)nc1OC
Potency [1]: inactive

CC1=CC(O)=NS(=O)(=O)O1
Potency [1]: inactive

C=CCNc1nc(NCC=C)nc(N2CCN(C(c3ccc(F)cc3)c3ccc(F)cc3)CC2)n1
Potency [1]: inactive

COC(C(=O)N1Cc2[nH]nc(NC(=O)c3ccc(N4CCN(C)CC4)cc3)c2C1)c1ccccc1 (stereo not drawn)
Potency [1]: inactive

Nc1ncnc2c1ncn2[C@H]1O[C@@H](C(=O)N2CCN(CC(=O)Nc3cccc4c3CNC4=O)CC2)[C@H](O)[C@@H]1O
Potency [1]: inactive

CCOC(=O)CNC(=O)[C@@H]1CCCN1C(=O)Cc1ccccc1 (PhAc-Pro-Gly-OEt)
Potency [1]: inactive

COc1cccc(-n2nc(C(=O)O)cc2-c2ccc(C3CCCCC3)c(Cl)c2)c1
Potency [1]: inactive

CCOc1ccc(S(=O)(=O)O)c2cccnc12
Potency [1]: inactive

CC(C)c1ccc(-n2ncc3c(=O)n(CC(=O)Nc4cc(F)ccc4Cl)cnc32)cc1
Potency [1]: inactive

Cc1ccc(S(=O)(=O)N[C@@H]2CCCC[C@H]2O)cc1
Potency [1]: inactive

COc1cc2nc(=NC(=O)c3cccnc3)n3c(c2cc1OC)NCC3
Potency [1]: inactive

CCC(=O)O
Potency [1]: inactive

COc1ccccc1NC(=O)Cc1c(C(=O)O)[nH]c2ccc(Cl)cc12
Potency [1]: inactive

O=C(O)[C@@H]1CCCN1
Potency [1]: inactive

C[C@H](CCCC(C)(C)O)[C@H]1CC[C@H]2[C@@H]3CC=C4C[C@@H](O)CC[C@]4(C)[C@H]3CC[C@]12C
Potency [1]: inactive

COc1ccc(C(=O)c2ccccc2)c(O)c1
Potency [1]: inactive | Potency [2]: inactive

O=C(Nc1ccc(Br)cc1)c1cc(Br)c(Br)s1
Potency [1]: inactive

CC1(C)CCC(C)(C)c2cc(C#Cc3ccc(C(=O)O)cc3)ccc21
Potency [1]: inactive | Potency [2]: inactive

Cc1cn(C[C@H](N)C(=O)O)c(=O)n(Cc2ccsc2C(=O)O)c1=O
Potency [1]: inactive | Potency [2]: inactive

CN(C)CCOC(=O)C(c1ccccc1)C1(O)CCCC1 (stereo not drawn)
Potency [1]: inactive | Potency [2]: inactive

O=C1OC2(c3ccccc31)c1cc(Br)c(O)c(Br)c1Oc1c2cc(Br)c(O)c1Br
Potency [1]: 19.5 µM (active) | Potency [2]: inactive

CCOC(=O)N1CCC(N2CCC[C@@H](NC(=O)c3ccccc3C)C2)CC1
Potency [1]: inactive | Potency [2]: 16.4 µM (active)

CCCCS(=O)(=O)NC(Cc1ccc(OCCCCC2CCNCC2)cc1)C(=O)O (stereo not drawn)
Potency [1]: inactive | Potency [2]: inactive

COC(=O)C(CC1CCCC1)c1ccc(S(C)(=O)=O)cc1 (stereo not drawn)
Potency [1]: inactive | Potency [2]: inactive

Cc1ccnn1-c1ccc(C(=O)N2CCN(S(=O)(=O)c3ccc(Cl)c(C(F)(F)F)c3)CC2)cc1
Potency [1]: inactive | Potency [2]: inactive

COc1ccc(-c2nc3n(n2)C(c2ccc(OC)c(OC)c2)C(C(=O)Nc2cccnc2)=C(C)N3)cc1 (stereo not drawn)
Potency [1]: inactive

O=C1C(c2[nH]c3ccc(S(=O)(=O)O)cc3c2O)=Nc2ccc(S(=O)(=O)O)cc21
Potency [1]: inactive

Cc1cccc(C)c1NC(=O)C(C)N (stereo not drawn)
Potency [1]: inactive

COc1ccc(C(=O)Nc2ncc(-c3ccc(C(=O)O)cc3)s2)cc1
Potency [1]: inactive | Potency [2]: 0.461 µM (active)

COc1ccccc1N1CCN(CC[C@@](C)(C(=O)C2CCCCC2)c2ccccc2)CC1
Potency [1]: inactive

O=C(O)Cc1ccc2oc(-c3ccc(NC(=O)/C=C/c4ccc(Br)cc4)c(F)c3)nc2c1
Potency [1]: inactive | Potency [2]: inactive

O=C(O)C[C@@H](NC(=O)c1cc(-c2ccc(-c3ccncc3)cc2)cs1)c1ccccc1
Potency [1]: inactive | Potency [2]: inactive

— PubChem BioAssay (NCATS)
